For 30 compounds, Inhibition results are on record in ChEMBL document CHEMBL1157539, “Thousands of chemical starting points for antimalarial lead identification” (Nature, 2010).

“And” between values parts separate entries of the source, which are not always exact repeats. Identical values can stand only once.

What all share (format): functional
Test [1] deals with Plasmodium falciparum. Nature of the test: GSK_TCMDC: Inhibition of Plasmodium falciparum 3D7 in whole red blood cells, using parasite LDH activity as an index of growth. Test compounds present at 2uM.
Test [2] concerns Plasmodium falciparum. Nature of the test: GSK_TCMDC: Inhibition of Plasmodium falciparum Dd2 in whole red blood cells, using parasite LDH activity as an index of growth. Test compounds present at 2uM.
In a further test the test system is HepG2. Nature of the test: GSK_TCMDC: Percent inhibition of human HepG2 cell line. Test compounds present at 10uM.

For `CC(=O)Nc1ccc(OCCN(CC(C)C)c2ccc(C#N)c(C(F)(F)F)c2)c(Cl)c1`, the Inhibition stood at 94% with Plasmodium falciparum [1], 94% in the test on Plasmodium falciparum [2] and 13% in the test on HepG2.
For the compound `O=C1COc2ccccc2N1CCN1CCC(NCc2ccc(-c3cccs3)cc2)CC1`, the Inhibition with Plasmodium falciparum [1] came out at 87%; with Plasmodium falciparum [2] it was 18%; in the test with HepG2, 37%.
As for `C/C=C1/CN2CC[C@H]1C[C@H]2[C@H](O)c1ccnc2ccc(O)cc12`, the Inhibition was 99% with Plasmodium falciparum [1], 11% in the test with Plasmodium falciparum [2] and 0% in the test on HepG2.
On to `O=C(/C=C/c1cc([N+](=O)[O-])ccc1Cl)NC1CCC(CN2CCC(c3c[nH]c4ccccc34)CC2)CC1` (stereo not given), for which the results for the Inhibition in the test on Plasmodium falciparum [1], in the test on Plasmodium falciparum [2] and in the test with HepG2 were 100%, 94% and 21%, respectively.
For `CCN1CCC2(c3cccc(OC)c3)Cc3nc4ccccc4c(-c4ccccc4)c3CC2C1` (stereo not given), the Inhibition in the test with Plasmodium falciparum [1] is on record as 99%; with Plasmodium falciparum [2], 98%; in the test on HepG2, 0%.
For `CC1=CC(=O)[C@@H](O)[C@]2(C)[C@H]3[C@@]4(O)OC[C@@]35[C@@H](C[C@@H]12)OC(=O)C[C@H]5[C@@H](C)[C@H]4O` [CHAPARRINONE], in that order: 99%, 98% and 38%.
Regarding `O=C(NC1CCC(CN2CCC(c3c[nH]c4ccccc34)CC2)CC1)c1csc(-c2cccc(Cl)c2Cl)n1` (stereo not given), the Inhibition in the test with Plasmodium falciparum [1] came out at 99%; with Plasmodium falciparum [2] it was 41%; with HepG2, 34%.
Consider `O=C(/C=C/c1ccc(Cl)c(Cl)c1)NCC1CCC(N2CCC(c3c[nH]c4ccccc34)CC2)CC1` (stereo not given), for which the Inhibition is given as 100% in the test with Plasmodium falciparum [1], 95% in the test on Plasmodium falciparum [2] and 48% in the test on HepG2.
Taken in the same sequence, the figures for `Cc1c(C(=O)N[C@@H](C)c2ccccc2)c2cc(O)c(Br)cc2n1C1CCCCC1` were 98%, 95% and 4%.
In the case of `Cl.NCC(=O)c1cc2c(cc1N)OCCO2`, the Inhibition in the test with Plasmodium falciparum [1] is 89%; in the test on Plasmodium falciparum [2], 42%; with HepG2, 64%.
Taken in the same sequence, the figures for `Cc1ccc(C2(O)CC3CCC(C2)N3C)cc1` (stereo not given) were 92%, 16% and 0%.
As to `CO/C(=C\C=C\c1cc2cc(Cl)c(Cl)cc2[nH]1)C(=O)N[C@H]1CN2CCC1CC2`, the Inhibition stood at 82% with Plasmodium falciparum [1], 36% in the test with Plasmodium falciparum [2] and 43% with HepG2.
For the compound `CCc1ccc(CN2CCC(CN(C(=O)c3ccccc3)c3ccc(Cl)cc3)CC2)cc1`, the Inhibition turned out to be 96% in the test with Plasmodium falciparum [1], 95% with Plasmodium falciparum [2] and 12% in the test on HepG2.
With `O=C(NC1CCC(CN2CCC(c3c[nH]c4ccccc34)CC2)CC1)NC12CC3CC(CC(C3)C1)C2` (stereo not given), the Inhibition came out at 96% in the test on Plasmodium falciparum [1], 46% with Plasmodium falciparum [2] and 37% in the test on HepG2.
For `CCCc1ccc2c(c1O)CCC(N(CCC)CCC)C2.Cl` (stereo not given), in that order: 90%, 23% and 0%.
For `Oc1ccc(Cl)cc1CN1CCC(CCOC(c2ccccc2)c2ccc(Cl)cc2)CC1` (stereo not given), in that order: 98%, 100% and 32%.
On to `CC(Cc1ccc(OC2CCCCC2)cc1)NCC(O)c1cccc(Cl)c1.Cl` (stereo not given), for which the figures for the Inhibition in the test with Plasmodium falciparum [1], in the test with Plasmodium falciparum [2] and with HepG2 were 99%, 99% and 66%, respectively.
On to `O=C(NC1CCC(CN2CCC(c3c[nH]c4ccccc34)CC2)CC1)c1cc(-c2ccc(F)cc2F)ccc1O` (stereo not given), for which the values for the Inhibition in the test on Plasmodium falciparum [1], in the test with Plasmodium falciparum [2] and in the test with HepG2 were 100%, 100% and 30%, respectively.
On to `CC[C@H]1CN2CC[C@H]1C[C@H]2[C@H](O)c1cc(-c2cccc(F)c2)nc2ccc(OC)cc12.Cl`, for which the values for the Inhibition in the test on Plasmodium falciparum [1], with Plasmodium falciparum [2] and in the test on HepG2 were 99%, 97% and 34%, respectively.
For `COc1cc(C=CC(=O)N2CCC(CN3CCC(c4c[nH]c5ccccc45)CC3)CC2)cc(OC)c1`, the Inhibition with Plasmodium falciparum [1] is 95%; in the test on Plasmodium falciparum [2] it was 8%; in the test on HepG2, 19%.
Regarding `Cc1ccc(CC(C)NC[C@H](O)c2cccc(Cl)c2)cc1` (stereo not given in full), the results for the Inhibition with Plasmodium falciparum [1], in the test with Plasmodium falciparum [2] and with HepG2 were 93%, 64% and 0%, respectively.
On to `CC[C@H]1CN2CC[C@H]1C[C@H]2[C@H](O)c1cc(-c2ccc(F)cc2C)nc2ccc(OC)cc12.Cl`, for which the Inhibition in the test with Plasmodium falciparum [1] worked out at 99%; in the test on Plasmodium falciparum [2], 100%; with HepG2, 0%.
`Cc1cccc(C(=O)Nc2ccnc(N(C)C3CCN(CC(C)C)CC3)c2)c1.O=C(O)C(F)(F)F`: the Inhibition with Plasmodium falciparum [1] came to 95%; with Plasmodium falciparum [2] it was 6%; with HepG2 it was 10%.
Consider `O=C(/C=C/c1cccc(F)c1)NC1CCC(CN2CCC(c3c[nH]c4ccccc34)CC2)CC1` (stereo not given), for which the Inhibition with Plasmodium falciparum [1] is 99% and 98%; with Plasmodium falciparum [2], 28% and 31%; in the test on HepG2 it was 39% and 35%.
In the case of `CC(Cc1ccc(Oc2ccc(Cl)cc2)cc1)NCC(O)c1cccc(Cl)c1` (stereo not given), the figures for the Inhibition with Plasmodium falciparum [1], in the test on Plasmodium falciparum [2] and with HepG2 were 99%, 98% and 3%, respectively.
For the compound `O=C(Nc1cc(C(F)(F)F)cc(C(F)(F)F)c1)N1CCC(CN2CCC(c3c[nH]c4ccccc34)CC2)CC1`, the Inhibition worked out at 100% in the test with Plasmodium falciparum [1], 99% with Plasmodium falciparum [2] and 42% in the test with HepG2.
For `CC[C@H]1CN2CC[C@H]1C[C@@H]2[C@H](O)c1ccnc2ccc(O)cc12`, the Inhibition with Plasmodium falciparum [1] came to 94%; with Plasmodium falciparum [2], 0%; in the test on HepG2 it was 0%.
For `O=C(NC1CCC(CN2CCC(c3c[nH]c4ccccc34)CC2)CC1)c1csc(-c2ccc(C(F)(F)F)cc2Cl)n1` (stereo not given), the figures for the Inhibition in the test on Plasmodium falciparum [1], in the test with Plasmodium falciparum [2] and in the test with HepG2 were 99%, 75% and 32%, respectively.
On to `O=C(/C=C/c1ccc(Cl)c(Cl)c1)N1CCC(CN2CCC(c3c[nH]c4cc(C(F)(F)F)ccc34)CC2)CC1`, for which the Inhibition worked out at 99% in the test on Plasmodium falciparum [1], 38% in the test on Plasmodium falciparum [2] and 6% in the test with HepG2.
Take `O=C(/C=C/c1ccccc1O)NC1CCC(CN2CCC(c3c[nH]c4ccccc34)CC2)CC1` (stereo not given): the Inhibition is 100% in the test on Plasmodium falciparum [1]; 45% and 73% with Plasmodium falciparum [2]; 11% and 22% with HepG2.

Usually Inhibition stands for the change of the read-out against control, counted positive when it falls. Higher therefore signals a response far below the control.
